Activity calls are given as the source filed them. Calls come from the whole dose curve; as a rule, active = well fitted curve in the direction sought with a large enough effect; inconclusive = small, poorly fitted or top-dose-only effect, or another doubt; inactive = no such curve, though single readings can be large or run the other way.
molecular target: Galactokinase (Homo sapiens) (UniProt P51570); assay: qHTS Validation Assay for Inhibitors of Human Galactokinase (GALK) (AID 493189); conditions: purified human GALK enzyme activity, qHTS 7-point titration; series mostly up to 57.5 µM
Sequence (P51570 whole entry, looked up): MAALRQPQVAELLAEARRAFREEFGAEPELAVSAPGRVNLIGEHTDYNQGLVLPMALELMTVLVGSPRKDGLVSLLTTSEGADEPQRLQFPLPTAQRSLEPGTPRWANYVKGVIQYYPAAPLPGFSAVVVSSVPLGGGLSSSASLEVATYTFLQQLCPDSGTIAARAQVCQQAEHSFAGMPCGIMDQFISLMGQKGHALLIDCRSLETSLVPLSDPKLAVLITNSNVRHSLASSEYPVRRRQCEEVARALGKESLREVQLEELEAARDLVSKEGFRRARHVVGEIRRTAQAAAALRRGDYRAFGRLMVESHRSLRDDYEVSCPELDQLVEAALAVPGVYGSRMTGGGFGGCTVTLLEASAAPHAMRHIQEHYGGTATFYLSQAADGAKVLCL
Description: NIH Molecular Libraries Probe Production Centers Network [MLPCN]
NIH Chemical Genomics Center [NCGC]
Assay Submitter (PI): Kent Lai (University of Utah School of Medicine, 50 N Mario Capecchi Drive, Salt Lake City, UT 84132)
Inherited deficiency of galactose-1-phosphate uridyltransferase (GALT) can result in a potentially lethal disorder called Classic Galactosemia (OMIM 230400). Several lines of evidence indicate that an elevated level of galactose-1-phosphate (gal-1-p), the product of galactokinase (GALK), is a major, if not sole, pathogenic mechanism in patients with classic galactosemia. Therefore, finding inhibitors of GALK is a potential novel therapy for this inherent metabolic disease and is the long term goal of this project.
GALK (provided by the assay submitter) was assayed using ATP and D-(+)-Galactose (Sigma-Aldrich cat# G0750) as substrates. Promega Kinase-Glo Plus (cat# V3774) technology was used to detect the residual ATP following kinetic reaction. Briefly, the Kinase-Glo Plus contains Ultra-Glo [2] luciferase and D-luciferin which generates a bioluminescence signal from the remaining ATP.
NCGC Assay Protocol Summary:
Three uL/well of ATP-buffer solution (35 uM ATP, 20mM HEPES pH8.0, 5 mM MgCl2, 60 mM NaCl, 1 mM DTT, 0.01% BSA final concentration) was dispensed into 1536-well, assay plates (Greiner, solid white medium-binding plates) with Aurora Discovery BioRAPTR Flying Reagent Dispenser (FRD; Beckton-Dickenson). Compound solution (23 nL) was transferred to the assay plate using the Kalypsys 1536-pin tool. One uL/well GALK-galactose solution (5 nM GALK, 100 uM galactose, 20 mM HEPES pH8.0, 5 mM MgCl2, 60 mM NaCl, 1 mM DTT, 0.01% BSA final concentration) was then added using the FRD yielding a total kinase reaction volume of 4 uL/ well. After 1 hour of room temperature incubation, 4 uL Kinase-Glo Plus reagent was added for a final assay volume of 8 uL/ well. Luminescence was detected with the ViewLux plate reader (Perkin Elmer, Waltham, MA) after 10 min incubation using a 1 sec exposure time and 2x binning.

Row | Structure (SMILES) | outcome
1 | NCCCCCCNS(=O)(=O)c1cccc2c(Cl)cccc12 | inactive
2 | C[N+](C)(C)CCC(=O)c1cccc2ccccc12 | inactive
3 | S=C(Nc1ccccc1)Nc1nccs1 | inactive
4 | O=C(Nc1cc(C(=O)Nc2ccc(S(=O)(=O)O)cc2S(=O)(=O)O)cc(C(=O)Nc2ccc(S(=O)(=O)O)cc2S(=O)(=O)O)c1)Nc1cc(C(=O)Nc2ccc(S(=O)(=O)O)cc2S(=O)(=O)O)cc(C(=O)Nc2ccc(S(=O)(=O)O)cc2S(=O)(=O)O)c1 | inactive
5 | O=C(OCCN1CCCCC1)c1c[nH]c2ccccc12 | inactive
6 | CC(C)=CCC/C(C)=C/CC/C(C)=C/CSc1ccccc1C(=O)O | inactive
7 | Cc1cccc(/C=C/c2ccccc2)n1 | inactive
8 | CN(C)CCCCSC(=N)N | inactive
9 | CC(N)=NCc1cccc(CN)c1 | inactive
10 | FC(F)(F)c1cc(CO[C@H]2CCCN[C@H]2c2ccccc2)cc(C(F)(F)F)c1 | inactive
11 | O=C(O)c1cc(=O)c2ccc(Cl)cc2[nH]1 | inactive
12 | N#C/C(=C\c1ccc(O)c(O)c1)C(=O)Nc1ccccc1 | inactive
13 | NCCNS(=O)(=O)c1cccc2cnccc12 | inactive
14 | COc1ccccc1NC(=O)Nc1nc(-c2cccnc2)nc2ccccc12 | inactive
15 | COC(=O)c1c(-c2cc(OC)c(OC)c(OC)c2)c2ccnc(OCc3ncccn3)c2c(=O)n1Cc1ccnc(C)c1 | inactive
16 | COc1ccc2c(c1)c(CC(=O)N1CCOCC1)c(C)n2C(=O)c1ccc(Cl)cc1 | inactive
17 | O=Nc1c(-c2c(O)[nH]c3ccccc23)[nH]c2ccccc12 | inactive
18 | COc1cc2c(cc1C(F)(F)F)N(C(=O)Nc1cc(F)cc(-c3cccnc3)c1)CC2 | inactive
19 | C/C=C1\C(=O)CC2C3CCC4=CC(=O)CC[C@]4(C)C3CC[C@]12C (some centres undefined) | inactive
20 | Cc1cccc(C)c1NC(=O)C[N+](C)(C)C | inactive
21 | CCCCCCCCCCCCC/C=C/[C@@H](O)[C@@H](N)CO | inactive
22 | Cc1ccc(OCC(O)C(C)NC(C)C)c2c1CCC2 (centres undefined) | inactive
23 | COc1[nH]c2ccc(F)cc2c1C(=O)OCC1CCN(CCNS(C)(=O)=O)CC1 | inactive
24 | Oc1cc2c(c(Cl)c1O)CCNCC2c1ccccc1 (centres undefined) | inactive
25 | Cn1cnc2c(NC3CCCC3)ncnc21 | inactive
26 | NC(CCC(=O)NCS(=O)(=O)O)C(=O)O (centres undefined) | inactive
27 | CCCn1c(=O)c2[nH]c(-c3ccc(OCC(=O)Nc4ccc(C#N)cc4)cc3)nc2n(CCC)c1=O | inactive
28 | O=S(=O)(NCCNC/C=C/c1ccc(Br)cc1)c1cccc2cnccc12 | inactive
29 | C1CCC(N=C(NC23CC4CC(CC(C4)C2)C3)N2CCOCC2)CC1 | inactive

Reference: PubChem BioAssay (NCATS)
